NPC1 promoter act: activates the NPC1 promoter | Huh7 NPC1 promoter luciferase reporter, 24 h | Potency, µM (titrated, usually from 9.22 µM), for inactives: at the highest dose activation, usual class: activators | actives 2.4% (n = 320,000) | AID 485313; further: % of control where 0% means no effect; nearly all actives have a fitted effect of over 60% in size
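In 1536-well qHTS, Huh7 cells harboring an NPC1 promoter–luciferase construct received compound for 24 h; activation was quantified by luminescence following luciferase reagent addition.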
SMN2 splice up: enhancers of SMN2 splice variant expression; HEK293 SMN2-luciferase splicing reporter, luminescence, 30-36 h; Potency, µM (series often up to 46.1 µM), inactives show at the highest dose activity change, positive = activation, usual class: activators; actives 2.8% (n = 210,000); AID 1458; further: % of control where 0% means no effect; nearly all actives have a fitted effect of over 55% in size
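HEK293 cells carry an SMN2 minigene-luciferase reporter in which exon 7 inclusion puts luciferase in frame. Cells were seeded at 2000 cells/well, attached for 10-12 hours, then exposed to compounds for 30-36 hours at 37C before ONE-Glo luminescence.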
Rab9 prom act: activates the Rab9 promoter; actives 2.8% (n = 320,000); Huh7 Rab9 promoter-luciferase reporter, luminescence, 24 h; AID 485297; Potency, µM (titrated, usually from 9.22 µM), inactives show at the highest dose activation, negative = inhibition, actives largely listed as activators; further: % of control where 0% means no effect; nearly all actives have a fitted effect of over 60% in size
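Luciferase signal after 10 min detection reagent at ambient indicates Rab9 promoter upregulation; stably transfected Huh7 cells were treated 24 h with compound in DMSO at 37 °C, 5% CO2.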
Luc counter: counter-screen: inhibitors of Kinase-Glo firefly luciferase; Q27757; Kinase-Glo luciferase, ATP luminescence, 8 min; actives 0.28% (n = 200,000); AID 1379; Potency, µM (highest dose often 38.3 µM), for the others: at the highest dose activity change, negative = inhibition, usual class: inhibitors; further: on the % scale 0 is the no-effect control and ±100 the full control effect; nearly all actives have a fitted effect of over 60% in size
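Compounds were added to a substrate mix at pH 7.2 (50 mM imidazole, 10 uM ATP, within the enzyme's linear range), followed by Kinase-Glo detection reagent; luminescence was measured after 8 minutes at ambient temperature.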
ELG1 genotox: inducers of genotoxicity in HEK293T ELG1-luciferase cells; actives 1.3% (n = 330,000); Potency, µM (doses to about 46 µM), inactives show at the top dose activity change, positive = activation, actives largely listed as activators; HEK293T ELG1-luciferase reporter, luminescence, 16 h; further: % of control where 0% means no effect; nearly all actives have a fitted effect of over 60% in size
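Cells (2,000/well) expressing the ELG1-luciferase fusion are dosed by pin tool and kept 16 hr at 37 °C, 5% CO2. Signal comes from ONE-Glo luciferase reagent after 30 min at room temperature.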
FLuc modulator: firefly luciferase modulation, counter-screen for miR-21 project; purified FLuc, Km substrates, luminescence inhibition; Potency, µM (doses to about 57.5 µM), without a hit: top-dose activity change, negative = inhibition, most hits filed as inhibitors; actives 6.9% (n = 360,000); AID 588342;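 further: plate controls were vehicle for no effect and reference inhibitor for full effect; nearly all actives have a fitted effect of over 55% in size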
Target sequence (P08659 whole entry, looked up): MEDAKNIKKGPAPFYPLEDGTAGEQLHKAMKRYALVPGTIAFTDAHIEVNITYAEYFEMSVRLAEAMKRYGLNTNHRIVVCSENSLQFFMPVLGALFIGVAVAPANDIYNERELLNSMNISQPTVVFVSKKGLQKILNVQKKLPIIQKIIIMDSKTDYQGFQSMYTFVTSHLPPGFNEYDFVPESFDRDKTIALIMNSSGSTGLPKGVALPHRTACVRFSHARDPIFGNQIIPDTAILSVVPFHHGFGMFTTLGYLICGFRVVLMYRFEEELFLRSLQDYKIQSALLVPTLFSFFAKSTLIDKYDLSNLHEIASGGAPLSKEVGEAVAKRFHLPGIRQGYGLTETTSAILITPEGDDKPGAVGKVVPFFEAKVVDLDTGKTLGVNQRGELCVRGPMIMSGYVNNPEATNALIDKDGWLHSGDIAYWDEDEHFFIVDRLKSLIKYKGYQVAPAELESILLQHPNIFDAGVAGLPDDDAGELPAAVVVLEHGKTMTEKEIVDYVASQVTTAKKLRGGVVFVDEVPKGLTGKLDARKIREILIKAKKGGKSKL
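Purified P. pyralis luciferase, 10 nM final, with Km-level 10 uM D-luciferin and 10 uM ATP in 50 mM Tris acetate pH 7.5, 10 mM Mg acetate, 0.01% Tween-20, 0.05% BSA; 6-point qHTS titration about 60 µM downward; luminescence read.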
An asterisk follows results filed as active; u = inconclusive; x = no result given; [ ] = remark or other dose. The list is not random: actives were taken first. Their share in the collection is about 7.4%. The call rests on the fitted dose curve; in most records, active means well fitted curve in the direction sought with a large enough effect; inconclusive means small, poorly fitted or top-dose-only effect, or another doubt; inactive means no such curve, though single readings can be large; an effect the other way counts as inactive or inconclusive. Potency means the concentration at half of the fitted maximal effect.

SMILES	NPC1 promoter act	SMN2 splice up	Rab9 prom act	Luc counter	ELG1 genotox	FLuc modulator
Cc1csc(-c2coc3cc(O)cc(C)c3c2=O)n1	u	u	u	-27%	21µM*	9.5µM*
Cc1cc(C)c(NC(=O)CSc2nccn2Cc2ccco2)c(C)c1	x	x	x	x	x	17µM*
Cc1nn2c(=O)cc(COC(=O)c3c(F)cccc3Cl)nc2s1	4µM*	x	4µM*	x	u	u
COc1cccc(OCc2cc(C(=O)NCc3ccccn3)no2)c1	u	x	2.8µM*	x	16µM*	15µM*
O=C(CSc1nc(-c2ccccc2)no1)N1CCN(c2ccc(F)cc2)CC1	x	x	x	x	x	-2%
NS(=O)(=O)c1ccc(CCNC(=O)C2CC(=O)N(Cc3ccccc3Cl)C2)cc1 (configuration not stated)	1%	x	-5%	x	1%	3%
COc1cccc(Nc2nnc(SCC(=O)N3CCOCC3)s2)c1	12%	-8%	15%	-9%	14%	19µM*
O=C(CSc1cn(CCNC(=O)c2ccccc2F)c2ccccc12)Nc1ccc2c(c1)OCCO2	x	-16%	x	x	x	13µM*
CCN1c2ccccc2-c2nc(SCC(=O)Nc3c(C)cc(C)cc3C)ncc2S1(=O)=O	x	x	x	x	x	3%
O=C(O)/C=C\C(=O)NCc1cccnc1	-2%	-2%	9%	1%	-2%	-1%
CCCCOc1ccc(C(=O)NC)cc1	11%	-6%	1%	0%	u	-14%
Cc1ccc(Nc2nc(N)nc(CC#N)n2)cc1	u	18µM*	u	-2%	18µM*	11µM*
NC(=O)c1ccc(NCC2CCCO2)c([N+](=O)[O-])c1 (configuration not stated)	6%	x	4%	x	5%	-1%
COc1ccc(/C=C/C(=O)Nc2ccccc2)cc1OC	u	13µM*	3.2µM*	-1%	u	13µM*
COc1ccc(C(=O)c2coc3ccc(O)cc23)cc1	u	u	5%	-4%	u	1.5µM*
Cc1cc(NC(=O)n2ncc3c(C)cccc32)ccc1Br	x	x	x	x	x	-2%
Cc1c(Cl)cccc1-n1nnc(-c2nc(-c3ccc4c(c3)OCO4)no2)c1C	x	x	x	x	x	3µM*
c1ccc2oc(-c3ccn[nH]3)cc2c1	2.8µM*	x	3.2µM*	x	u	8.5µM*
CCCCN(C)CCNC(=O)CN1C(=O)CSc2ccc(S(=O)(=O)N3CCOCC3)cc21	0%	x	-12%	x	2%	-1%
NC(=O)c1nc[nH]c1C(=O)Nc1cccc(C(F)(F)F)c1	16%	x	-1%	x	9%	-17%
COc1ccc(C(=O)Nc2nc3nccc(-c4ccccc4)n3n2)cc1	-3%	-25%	1%	2%	-3%	9.5µM*
Cc1nc(C)c(C(=O)Nc2cccc(Cl)c2)o1	7%	4%	1%	-2%	-2%	-17%
COn1c(-c2ccc(Cl)cc2)nc2ccc(Cl)cc21	30%	13%	u	-2%	10%	9.5µM*
O=C(c1cc(-c2cccs2)on1)N1CCN(c2ccc(F)cc2)CC1	3%	-53%	1%	1%	-7%	24µM*
O=C(/C=C/c1ccc(Cl)cc1Cl)NCc1ccncc1	4%	-20%	3%	1%	0%	u
CCOc1ccccc1CNC(=O)Cn1nc(C)c2c(C)n(-c3ccc(C)cc3)nc2c1=O	-32%	x	-32%	x	-6%[9.26 µM]	-10%

Screening data (PubChem BioAssay)
